A selection: hits, their analogues and other compounds. The true share with any hit is near 3.5%.
MITF inh: MITF inhibitors, primary screen, biochemical, AlphaScreen, human; AlphaScreen MITF homodimerization, bead proximity signal; inhibition, % at 2.6 µM; 650,000 tested, 0.91% active; AID 1259374, 2018; in the data active = inhibition above about 50%;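 also: 0% = vehicle wells with protein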
Target sequence (O75030 whole entry, looked up): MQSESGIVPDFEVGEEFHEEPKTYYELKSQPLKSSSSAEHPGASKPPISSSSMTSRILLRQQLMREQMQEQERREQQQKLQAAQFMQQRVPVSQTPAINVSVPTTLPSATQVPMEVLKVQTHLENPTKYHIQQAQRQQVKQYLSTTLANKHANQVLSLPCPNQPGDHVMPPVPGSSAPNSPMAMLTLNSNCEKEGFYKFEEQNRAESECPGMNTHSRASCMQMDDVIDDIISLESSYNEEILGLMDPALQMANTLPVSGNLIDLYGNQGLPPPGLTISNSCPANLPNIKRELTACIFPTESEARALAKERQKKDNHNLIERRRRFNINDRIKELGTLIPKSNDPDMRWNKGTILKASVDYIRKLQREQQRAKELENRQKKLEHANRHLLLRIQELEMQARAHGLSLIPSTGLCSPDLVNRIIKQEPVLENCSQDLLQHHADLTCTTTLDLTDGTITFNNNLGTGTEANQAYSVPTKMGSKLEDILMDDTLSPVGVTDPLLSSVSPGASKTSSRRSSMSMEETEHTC
TEAD-YAP block: TEAD-YAP interaction inhibition, primary screen, TEAD-YAP interaction inhibitor project, luminescence, HEK-TIYL cells | TEAD-Gal4/YAP UAS-luciferase luminescence | inhibition, % at 9.12 µM | 640,000 tested, 1.4% active | AID 1259422, 2018; in the data active = inhibition above about 32%;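 also: 0% = median of test compound wells and 100% = reference inhibitor wells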
FBW7 activator: FBW7 E3 ligase activators, primary screen, biochemical, AlphaScreen, human. F-box/WD repeat-containing protein 7 (Homo sapiens), Q969H0. AlphaScreen FBW7–phospho-cyclin E peptide binding, activator screen. normalized activity (activation), % at 26.1 µM. 650,000 tested, 0.13% active. AID 1259310, 2017; in the data active = normalized activity above about 1.9%;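 also: purified mutant Fbw7 with reduced substrate affinity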
GPR151 ag: activators of human GPR151, primary screen, cell-based, PathHunter beta-arrestin, luminescence | activation, % at 11.2 µM | 650,000 tested, 1% active | G-protein coupled receptor 151 (Homo sapiens), Q8TDV0 | PathHunter beta-arrestin GPR151 cells; in the data active = activation above about 4.9%;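 also: 0% = median of compound wells and 100% = cells with positive control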
Starred values were filed as active, the others as inactive; ! = not confirmed by another sample.

SMILES	MITF inh	TEAD-YAP block	FBW7 activator	GPR151 ag
CCN(CC)c1ccc2cc(/C(N)=N/NC(C)=O)c(=O)oc2c1	-6	41*	0	-1
Cc1nc2ccccc2c(=O)n1Cc1c(F)cccc1Cl	2	-6	0	0
Oc1ccc(CN2CCN(Cc3ccccc3)CC2)c2cccnc12	95*	1	-1	0
O=C(Cc1ccccc1)NC(c1ccco1)c1ccc2cccnc2c1O (centres undefined)	30	30	-2	0
O=C(O)c1ccc(NCc2ccc(Cl)cc2)c([N+](=O)[O-])c1	2	38*	0	-1
COc1ccc(CCNC(=O)/C=C/c2ccccc2)cc1	4	-16	0	0
Cc1ccc(NC(=O)/C(=C\c2ccc3c(c2)OCO3)NC(=O)c2ccccc2Br)c(Br)c1	-7	-1	0	-1
O=C(O)CNc1c2ccccc2nc2ccccc12	16	-5	0	1
Cc1ncc(CN2CCCC(C(=O)Nc3ccc(-n4ccnc4C)cc3)C2)s1 (centres undefined)	-14	4	0	0
CCCN1CCC2(CC1)NC(=O)N(CC(=O)NCCc1ccccc1)C2=O	10	4	0	-2
CCOc1ccc(Br)cc1C(=O)N/N=C/c1cccs1	22	55*	0	-1
O=S(=O)(NCC1CCCO1)c1ccc(Br)cc1 (centres undefined)	14	1	0	-1
Cc1c(N)cccc1-c1nc2ccccc2o1	-3	57*	0	-3
CC(C)(C)C1CCc2c(sc3nc(CCC(=O)N4CCN(c5ccccn5)CC4)[nH]c(=O)c23)C1 (centres undefined)	-3	78*	0	2
OCCNc1nc(-c2ccc(N3CCOCC3)nc2)nc2c1ncn2-c1ccccc1	5	61*	0	-1
COC(=O)COc1nc(C)nc2c1sc1nc(C)cc(C)c12	-4	-2	0	1
Cc1ccc(S(=O)Cc2ccc(C(=O)N3CCN(C(=O)c4ccco4)CC3)o2)cc1 (centres undefined)	7	4	0	0
O=C(Cn1c(=O)c2cccn2c2cccnc21)NCCCN1CCCC1=O	-3	-6	0	1
COc1ccc(Cl)cc1/C=C1/NC(=O)N(Cc2ccccc2F)C1=O	-11	-10	0	0
CCc1ccccc1N(CC(=O)NC(C)(C)C)C(=O)CCC(=O)Nc1cc(C)ccn1	3	7	0	1
CC1=CC(C)(C)N2C(=O)C(=O)c3cc(OC(=O)COc4ccccc4)cc1c32	10	62*	0	-1
CCOc1ccc(-n2c(O)c(C3=c4ccccc4=NC3=O)sc2=S)cc1	1	-3	0	0
COc1ccc(/C=C2\SC(=Nc3cccc(O)c3)NC2=O)cc1OC	3	43*	0	1
Cn1c(-c2ccccc2)cn2c3ccccc3nc12	5	30	1	0
CCOc1ccc2[nH]c(=O)c(CN(Cc3cccs3)C(=O)CC)cc2c1	10	33*	0	1
SMILES	MITF inh	TEAD-YAP block	FBW7 activator	GPR151 ag
CN1CCN(c2nc(-c3ccc(C(C)(C)C)cc3)nc3ccccc23)CC1	9	82*	-1	-2
CCN(CC)S(=O)(=O)c1cccc(C(=O)Nc2ccc(C#N)cc2)c1	0	47*	0	5
Cc1cc(F)ccc1NC(=O)c1ccco1	-16	4	0	0
Cc1ccc2oc3nn(-c4ccccc4)c(=O)c-3cc2c1	9	53*	1	-1
CCC(C)(C)NC(=O)C1CCN(S(=O)(=O)c2ccc(F)cc2)CC1	1	0	0	0
OC(C#CCC(O)c1ccccc1)c1ccccc1 (centres undefined)	-4	1	0	1
Cc1ccc(NS(=O)(=O)c2ccc(NS(=O)(=O)c3ccc4c(c3)OCCO4)cc2)cc1C	1	4	0	-2
CCN(CC)CCCNCC(=O)N1c2ccccc2Sc2ccccc21	8	40*	0	-2
CCc1cccc2c(C3C(C#N)=C(N)Oc4n[nH]c(C)c43)c[nH]c12 (centres undefined)	-6	12	-1	-1
O=C1CN(C(=O)CNNC(=O)C2CCCCC2)c2ccccc2N1	-3	2	0	-1
CCCc1cc(-c2oncc2-c2ccc3c(c2)OCCO3)c(O)cc1OC	-4	51*	0	0
Cc1cc(C)c(S(=O)(=O)Nc2ccc3c(c2)N(C(=O)C(C)C)CCC3)cc1C	-8	46*	0	1
COc1ccc(CNc2ccc3ncc(-c4cccc(CO)c4)n3n2)cc1	-22	33*	0	-1
COc1ccc(C)cc1N(C)C(=O)Cn1ncc2c1-c1cc(C)ccc1OC2	-2	23	0	0
COCCCNC(=O)c1cc2c(=O)n3cccc(C)c3nc2n1C	10	56*	0	2
CC(C)C(=O)NC(c1ccccc1Cl)c1ccc2cccnc2c1O (centres undefined)	19	84*	-2	1
Cc1cnc(Nc2ccc(N3CCOCC3)cc2)nc1Nc1ccccc1C(N)=O	-8	93*	0	0
NC(=O)c1ccccc1Nc1cc(NC(=O)Cc2ccc(CN3CCOCC3)cc2)ncc1C(F)(F)F	6	99*	0	1
CCn1c(SCC(=O)Nc2nccs2)nnc1-c1ccccc1O	2	-6	0	1
Cc1nc2c(C(=O)Nc3ccc(N4CCOCC4)cc3)snc2c(=O)[nH]1	-4	33*	0	-1
CC(C)Oc1ccc(Br)cc1C(=O)N/N=C/c1ccc2c(c1)OCO2	5	40*	0	-1
CCOc1ccc(N(CC)S(=O)(=O)c2cccc3cccnc23)cc1	6	53*	0	-1
O=C(Cc1cccc(F)c1)N1CCC(O)(c2ccccn2)CC1	-4	0	0	0
O=C1C2=C(C(c3ccc(Cl)cc3)=NCCN2)C(c2ccccc2)N1c1ccccc1 (centres undefined)	13	-1	0	0
Cc1ccnc(-c2ncn(-c3ccc(Nc4nccc(-c5cc(F)cc(N6CCOCC6)c5)n4)cc3)n2)c1	-8	28	0	1
CCN1/C(=C\C(C)=O)Sc2ccc3ccccc3c21	11	-1	0	-1
O=[N+]([O-])c1cc2c(cc1CN1CCN(CCO)CC1)OCO2	18	-1	0	-1
Cn1c(/C=C/c2ccccc2)nc2ccccc21	-2	93*	0	-11
COc1cc(Nc2nc(NCCc3ccc(O)cc3)c3ncn(-c4ccsc4)c3n2)cc(OC)c1OC	3	36*	0	-1
COC(=O)c1cc(-c2ccc(OC)cc2)no1	-3	-5	1.9*	3

Screening data as filed in PubChem.
